# Assay results published in publication PMC7862700, “An all-to-all approach to the identification of sequence-specific readers for epigenetic DNA modifications on cytosine”.
# Assays:
# Assay in all cases: DAPPL (digital affinity profiling via proximity ligation, sequencing); 10 mM Tris-HCl pH 7.5, 50 mM NaCl, 1 mM DTT, 4% glycerol, room temperature, 30 min; GST-TFs on glutathione beads, 16-mer random dsDNA library, 0.1% formaldehyde crosslink after washing; high values mean tight binding
# [1] = molecular target: T1, FLI1 (Homo sapiens, UniProt Q01543 1-452); conditions: protein: recombinant; tags: N-terminal GST; dsDNA, one strand shown
# T1 sequence: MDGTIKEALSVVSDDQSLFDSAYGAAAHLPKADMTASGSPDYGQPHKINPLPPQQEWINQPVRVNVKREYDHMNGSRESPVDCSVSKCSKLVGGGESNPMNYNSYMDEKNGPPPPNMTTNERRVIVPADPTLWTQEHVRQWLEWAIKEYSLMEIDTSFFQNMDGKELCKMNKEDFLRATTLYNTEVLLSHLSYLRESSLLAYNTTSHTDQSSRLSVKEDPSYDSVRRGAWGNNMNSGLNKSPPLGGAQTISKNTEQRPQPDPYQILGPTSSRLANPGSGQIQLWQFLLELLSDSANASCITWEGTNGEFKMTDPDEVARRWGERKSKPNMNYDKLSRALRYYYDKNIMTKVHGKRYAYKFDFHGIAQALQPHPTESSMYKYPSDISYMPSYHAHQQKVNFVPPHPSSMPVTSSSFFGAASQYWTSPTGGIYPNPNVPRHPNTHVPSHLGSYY
# How it was run: (§1)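 Human transcription factors carrying a GST fusion were produced in yeast, bound to glutathione beads, tagged with DNA barcodes and pooled together with a tag-only sample. Each pool was held with 200 nmole of a random double-stranded 16-mer DNA library in Tris/NaCl/DTT/glycerol buffer for 30 min at room temperature, then washed, crosslinked in 0.1% formaldehyde, proximity-ligated with BsaI/T4 ligase (1 h, 37 °C), PCR-amplified and sequenced on an Illumina NextSeq500. Binding signal is the read frequency of each hexamer for a given factor divided by its frequency in the tag-only sample.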
# [2] = molecular target: T2, ELK1 (Homo sapiens, UniProt P19419 1-428); conditions: protein: recombinant; tags: N-terminal GST; dsDNA, one strand shown
# T2 sequence: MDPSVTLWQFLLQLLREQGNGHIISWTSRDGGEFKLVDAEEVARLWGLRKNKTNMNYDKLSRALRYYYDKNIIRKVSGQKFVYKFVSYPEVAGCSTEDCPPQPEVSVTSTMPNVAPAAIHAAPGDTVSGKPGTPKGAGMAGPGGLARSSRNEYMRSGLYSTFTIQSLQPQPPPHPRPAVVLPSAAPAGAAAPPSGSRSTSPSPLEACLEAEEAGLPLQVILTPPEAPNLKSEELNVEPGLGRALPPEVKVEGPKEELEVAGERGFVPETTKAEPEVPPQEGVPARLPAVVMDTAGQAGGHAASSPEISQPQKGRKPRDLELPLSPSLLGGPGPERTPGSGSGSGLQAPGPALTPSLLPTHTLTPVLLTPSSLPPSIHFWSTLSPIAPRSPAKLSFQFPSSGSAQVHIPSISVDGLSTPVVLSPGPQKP
# How it was run: as §1
# [3] = molecular target: T3, GABPA (Homo sapiens, UniProt Q06546 1-454); conditions: protein: recombinant; tags: N-terminal GST; dsDNA, one strand shown
# T3 sequence: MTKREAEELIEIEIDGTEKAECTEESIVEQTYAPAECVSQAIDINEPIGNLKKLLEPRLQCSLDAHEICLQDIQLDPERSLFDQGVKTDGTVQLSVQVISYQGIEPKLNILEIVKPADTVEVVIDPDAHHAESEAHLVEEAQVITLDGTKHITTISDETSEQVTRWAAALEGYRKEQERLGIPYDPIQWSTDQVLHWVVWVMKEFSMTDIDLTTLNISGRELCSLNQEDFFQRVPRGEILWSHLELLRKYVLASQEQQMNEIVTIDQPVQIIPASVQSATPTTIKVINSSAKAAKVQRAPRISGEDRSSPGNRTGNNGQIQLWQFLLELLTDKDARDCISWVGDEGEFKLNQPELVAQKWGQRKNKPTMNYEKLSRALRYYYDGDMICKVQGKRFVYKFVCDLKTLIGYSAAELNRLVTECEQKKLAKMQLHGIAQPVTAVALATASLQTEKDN
# How it was run: as §1
# [4] = molecular target: T4, ERG (Homo sapiens, UniProt P11308 1-479); conditions: protein: recombinant; tags: N-terminal GST; dsDNA, one strand shown
# T4 sequence: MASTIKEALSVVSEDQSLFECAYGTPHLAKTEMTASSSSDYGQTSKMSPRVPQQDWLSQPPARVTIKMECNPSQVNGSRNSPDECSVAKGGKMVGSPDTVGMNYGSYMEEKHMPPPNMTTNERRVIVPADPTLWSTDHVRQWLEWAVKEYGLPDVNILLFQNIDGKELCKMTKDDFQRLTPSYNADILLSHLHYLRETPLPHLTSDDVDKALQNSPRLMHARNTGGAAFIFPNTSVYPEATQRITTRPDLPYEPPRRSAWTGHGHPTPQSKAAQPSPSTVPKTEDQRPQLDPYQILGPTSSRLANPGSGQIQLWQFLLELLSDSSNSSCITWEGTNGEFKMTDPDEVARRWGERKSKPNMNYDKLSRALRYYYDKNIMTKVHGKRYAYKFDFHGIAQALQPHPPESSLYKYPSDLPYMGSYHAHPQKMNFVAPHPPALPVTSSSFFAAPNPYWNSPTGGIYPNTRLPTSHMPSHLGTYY
# How it was run: as §1
# [5] = molecular target: ELF1 (Homo sapiens, UniProt P32519 1-619); conditions: protein: recombinant; tags: N-terminal GST; dsDNA, one strand shown
# How it was run: as §1
# [6] = molecular target: T5, EHF (Homo sapiens, UniProt Q9NZC4 1-300); conditions: protein: recombinant; tags: N-terminal GST; dsDNA, one strand shown
# T5 sequence: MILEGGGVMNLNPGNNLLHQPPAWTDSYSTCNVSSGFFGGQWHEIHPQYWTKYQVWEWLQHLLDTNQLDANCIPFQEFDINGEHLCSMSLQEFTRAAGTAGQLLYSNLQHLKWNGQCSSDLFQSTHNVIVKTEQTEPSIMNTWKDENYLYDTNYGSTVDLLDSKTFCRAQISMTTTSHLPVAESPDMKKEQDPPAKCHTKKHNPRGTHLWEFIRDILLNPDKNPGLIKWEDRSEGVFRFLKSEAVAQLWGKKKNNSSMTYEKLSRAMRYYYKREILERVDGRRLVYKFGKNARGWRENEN
# How it was run: as §1
# [7] = molecular target: SPI1 (Homo sapiens, UniProt P17947 1-270); conditions: protein: recombinant; tags: N-terminal GST; dsDNA, one strand shown
# How it was run: as §1
# [8] = molecular target: SPIB (Homo sapiens, UniProt Q01892 1-262); conditions: protein: recombinant; tags: N-terminal GST; dsDNA, one strand shown
# How it was run: as §1
# [9] = molecular target: T6, ELK3 (Homo sapiens, UniProt P41970 1-407); conditions: protein: recombinant; tags: N-terminal GST; dsDNA, one strand shown
# T6 sequence: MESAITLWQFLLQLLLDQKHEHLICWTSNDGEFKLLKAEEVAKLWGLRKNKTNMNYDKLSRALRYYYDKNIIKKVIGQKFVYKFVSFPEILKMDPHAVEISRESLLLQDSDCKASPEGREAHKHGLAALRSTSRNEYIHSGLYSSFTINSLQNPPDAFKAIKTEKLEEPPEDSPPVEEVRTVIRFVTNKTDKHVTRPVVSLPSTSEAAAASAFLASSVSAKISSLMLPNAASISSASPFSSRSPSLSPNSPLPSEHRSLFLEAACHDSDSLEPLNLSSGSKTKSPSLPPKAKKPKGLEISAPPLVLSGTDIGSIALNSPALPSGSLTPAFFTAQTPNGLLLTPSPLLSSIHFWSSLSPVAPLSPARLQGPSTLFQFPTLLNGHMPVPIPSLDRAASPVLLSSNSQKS
# How it was run: as §1
# [10] = molecular target: T7, FEV (Homo sapiens, UniProt Q99581 1-238); conditions: protein: recombinant; tags: N-terminal GST; dsDNA, one strand shown
# T7 sequence: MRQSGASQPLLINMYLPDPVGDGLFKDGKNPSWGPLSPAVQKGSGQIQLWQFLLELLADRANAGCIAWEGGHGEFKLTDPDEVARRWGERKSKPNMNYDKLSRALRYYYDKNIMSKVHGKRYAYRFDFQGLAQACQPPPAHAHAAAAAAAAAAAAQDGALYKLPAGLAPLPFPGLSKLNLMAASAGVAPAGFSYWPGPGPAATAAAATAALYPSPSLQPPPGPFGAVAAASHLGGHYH
# How it was run: as §1
# [11] = molecular target: ETV5 (Homo sapiens, UniProt P41161 1-510); conditions: protein: recombinant; tags: N-terminal GST; dsDNA, one strand shown
# How it was run: as §1
# [12] = molecular target: HSF1 (Homo sapiens, UniProt Q00613 1-529); conditions: protein: recombinant; tags: N-terminal GST; chain copies: 3; dsDNA, one strand shown
# How it was run: as §1
# [13] = molecular target: T8, SPIC (Homo sapiens, UniProt Q8N5J4 1-248); conditions: protein: recombinant; tags: N-terminal GST; dsDNA, one strand shown
# T8 sequence: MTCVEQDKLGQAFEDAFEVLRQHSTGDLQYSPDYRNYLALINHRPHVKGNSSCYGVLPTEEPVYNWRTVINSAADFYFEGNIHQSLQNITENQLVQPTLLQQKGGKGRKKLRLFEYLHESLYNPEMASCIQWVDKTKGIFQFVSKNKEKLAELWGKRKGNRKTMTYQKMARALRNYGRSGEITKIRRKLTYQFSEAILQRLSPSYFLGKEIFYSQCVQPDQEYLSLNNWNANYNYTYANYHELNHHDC
# How it was run: as §1
# [14] = molecular target: ELF4 (Homo sapiens, UniProt Q99607 1-663); conditions: protein: recombinant; tags: N-terminal GST; dsDNA, one strand shown
# How it was run: as §1
# [15] = molecular target: T9, ELK4 (Homo sapiens, UniProt P28324-2 1-405); conditions: protein: recombinant; tags: N-terminal GST; dsDNA, one strand shown
# T9 sequence: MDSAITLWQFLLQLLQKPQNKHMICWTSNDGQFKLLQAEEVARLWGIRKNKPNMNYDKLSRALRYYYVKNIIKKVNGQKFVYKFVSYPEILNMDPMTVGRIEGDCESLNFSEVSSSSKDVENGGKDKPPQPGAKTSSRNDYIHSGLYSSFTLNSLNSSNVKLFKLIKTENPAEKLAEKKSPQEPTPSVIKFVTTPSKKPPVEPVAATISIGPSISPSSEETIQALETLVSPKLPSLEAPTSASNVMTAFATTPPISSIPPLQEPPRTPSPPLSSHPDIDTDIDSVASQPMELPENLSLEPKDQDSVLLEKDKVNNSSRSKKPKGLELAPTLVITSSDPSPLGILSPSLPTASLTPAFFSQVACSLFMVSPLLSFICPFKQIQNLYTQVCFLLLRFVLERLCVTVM
# How it was run: as §1
# [16] = molecular target: T10, ETV2 (Homo sapiens, UniProt O00321 1-342); conditions: protein: recombinant; tags: N-terminal GST; dsDNA, one strand shown
# T10 sequence: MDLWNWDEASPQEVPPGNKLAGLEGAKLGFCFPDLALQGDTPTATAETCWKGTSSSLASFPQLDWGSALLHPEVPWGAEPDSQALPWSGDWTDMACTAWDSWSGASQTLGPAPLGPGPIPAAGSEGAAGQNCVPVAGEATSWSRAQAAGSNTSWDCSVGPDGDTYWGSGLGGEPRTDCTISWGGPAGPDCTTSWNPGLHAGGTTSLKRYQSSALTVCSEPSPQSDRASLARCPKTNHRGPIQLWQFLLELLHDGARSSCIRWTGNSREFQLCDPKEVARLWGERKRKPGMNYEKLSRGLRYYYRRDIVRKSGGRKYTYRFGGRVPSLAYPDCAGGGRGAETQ
# How it was run: as §1
# [17] = molecular target: T11, ELF3 (Homo sapiens, UniProt P78545 1-371); conditions: protein: recombinant; tags: N-terminal GST; dsDNA, one strand shown
# T11 sequence: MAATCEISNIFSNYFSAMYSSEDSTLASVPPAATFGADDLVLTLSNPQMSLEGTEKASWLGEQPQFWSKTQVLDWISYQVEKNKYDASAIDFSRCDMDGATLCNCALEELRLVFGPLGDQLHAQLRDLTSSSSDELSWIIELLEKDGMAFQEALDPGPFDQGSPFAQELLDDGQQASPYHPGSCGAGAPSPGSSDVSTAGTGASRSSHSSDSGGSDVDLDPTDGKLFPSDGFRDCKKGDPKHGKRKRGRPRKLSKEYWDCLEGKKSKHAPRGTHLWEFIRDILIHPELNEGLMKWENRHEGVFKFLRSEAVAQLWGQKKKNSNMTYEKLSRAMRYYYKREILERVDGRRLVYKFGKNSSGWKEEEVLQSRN
# How it was run: as §1
# [18] = molecular target: CRX (Homo sapiens, UniProt O43186 1-299); conditions: protein: recombinant; tags: N-terminal GST; dsDNA, one strand shown
# How it was run: as §1
# [19] = molecular target: ETV1 (Homo sapiens, UniProt P50549 1-477); conditions: protein: recombinant; tags: N-terminal GST; dsDNA, one strand shown
# How it was run: as §1
# Sequence of ELF1 (P32519 whole entry): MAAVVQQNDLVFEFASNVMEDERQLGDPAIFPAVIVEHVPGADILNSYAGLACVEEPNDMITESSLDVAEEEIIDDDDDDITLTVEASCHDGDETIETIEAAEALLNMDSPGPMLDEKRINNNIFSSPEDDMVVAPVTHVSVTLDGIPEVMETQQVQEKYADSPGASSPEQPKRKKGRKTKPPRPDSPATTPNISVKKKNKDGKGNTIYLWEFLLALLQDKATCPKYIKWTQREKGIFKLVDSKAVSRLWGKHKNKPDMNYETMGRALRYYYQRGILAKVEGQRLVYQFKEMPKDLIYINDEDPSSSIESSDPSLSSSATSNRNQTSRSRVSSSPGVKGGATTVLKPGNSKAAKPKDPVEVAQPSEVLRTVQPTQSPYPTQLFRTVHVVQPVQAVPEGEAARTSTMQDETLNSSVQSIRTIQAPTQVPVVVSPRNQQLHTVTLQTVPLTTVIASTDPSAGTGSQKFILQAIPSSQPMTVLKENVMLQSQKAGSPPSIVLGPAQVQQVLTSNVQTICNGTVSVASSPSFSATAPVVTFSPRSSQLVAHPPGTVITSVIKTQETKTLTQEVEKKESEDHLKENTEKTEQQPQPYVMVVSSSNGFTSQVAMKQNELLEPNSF
# Sequence of CRX (O43186 whole entry): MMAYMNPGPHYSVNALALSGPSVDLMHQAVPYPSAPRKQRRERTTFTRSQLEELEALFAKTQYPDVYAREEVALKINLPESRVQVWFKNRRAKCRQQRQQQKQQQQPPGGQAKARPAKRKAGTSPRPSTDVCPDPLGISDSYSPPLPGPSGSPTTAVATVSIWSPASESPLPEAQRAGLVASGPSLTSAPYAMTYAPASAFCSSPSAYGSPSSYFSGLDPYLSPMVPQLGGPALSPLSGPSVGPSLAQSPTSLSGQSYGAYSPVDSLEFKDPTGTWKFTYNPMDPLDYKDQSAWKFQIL
# Sequence of ETV1 (P50549 whole entry): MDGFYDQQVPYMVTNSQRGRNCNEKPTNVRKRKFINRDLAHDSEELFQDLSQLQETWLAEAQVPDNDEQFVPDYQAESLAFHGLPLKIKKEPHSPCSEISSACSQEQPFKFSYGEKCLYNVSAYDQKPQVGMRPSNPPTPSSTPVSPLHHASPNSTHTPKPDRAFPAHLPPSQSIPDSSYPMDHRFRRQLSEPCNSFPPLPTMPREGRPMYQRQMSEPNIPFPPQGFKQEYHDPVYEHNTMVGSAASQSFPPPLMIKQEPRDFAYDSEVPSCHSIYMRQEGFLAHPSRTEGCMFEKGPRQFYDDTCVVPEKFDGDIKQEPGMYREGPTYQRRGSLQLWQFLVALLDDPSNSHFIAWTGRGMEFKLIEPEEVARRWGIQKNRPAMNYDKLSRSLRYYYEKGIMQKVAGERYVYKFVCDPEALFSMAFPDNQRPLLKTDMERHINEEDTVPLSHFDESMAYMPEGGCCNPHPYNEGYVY
# Sequence of HSF1 (Q00613 whole entry): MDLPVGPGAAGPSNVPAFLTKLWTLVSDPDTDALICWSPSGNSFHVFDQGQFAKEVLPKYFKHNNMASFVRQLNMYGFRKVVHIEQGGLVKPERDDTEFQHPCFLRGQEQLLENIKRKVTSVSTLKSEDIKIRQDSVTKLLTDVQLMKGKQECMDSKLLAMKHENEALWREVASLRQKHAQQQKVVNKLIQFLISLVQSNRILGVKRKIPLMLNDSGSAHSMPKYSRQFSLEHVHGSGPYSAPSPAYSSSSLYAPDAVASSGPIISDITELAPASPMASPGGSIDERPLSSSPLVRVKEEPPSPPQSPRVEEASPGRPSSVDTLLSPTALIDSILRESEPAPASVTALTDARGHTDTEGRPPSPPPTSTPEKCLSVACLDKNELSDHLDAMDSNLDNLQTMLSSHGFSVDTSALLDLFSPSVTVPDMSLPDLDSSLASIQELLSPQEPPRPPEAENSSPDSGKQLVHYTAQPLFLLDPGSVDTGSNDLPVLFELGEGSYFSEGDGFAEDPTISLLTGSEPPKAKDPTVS
# Sequence of SPIB (Q01892 whole entry): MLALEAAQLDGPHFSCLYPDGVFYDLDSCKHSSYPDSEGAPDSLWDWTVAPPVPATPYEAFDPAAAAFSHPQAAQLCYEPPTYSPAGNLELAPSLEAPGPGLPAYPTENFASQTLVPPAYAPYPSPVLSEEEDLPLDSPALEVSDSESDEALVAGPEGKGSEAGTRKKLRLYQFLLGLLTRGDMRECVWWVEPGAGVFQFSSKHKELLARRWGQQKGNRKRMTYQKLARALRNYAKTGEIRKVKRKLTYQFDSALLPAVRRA
# Sequence of ELF4 (Q99607 whole entry): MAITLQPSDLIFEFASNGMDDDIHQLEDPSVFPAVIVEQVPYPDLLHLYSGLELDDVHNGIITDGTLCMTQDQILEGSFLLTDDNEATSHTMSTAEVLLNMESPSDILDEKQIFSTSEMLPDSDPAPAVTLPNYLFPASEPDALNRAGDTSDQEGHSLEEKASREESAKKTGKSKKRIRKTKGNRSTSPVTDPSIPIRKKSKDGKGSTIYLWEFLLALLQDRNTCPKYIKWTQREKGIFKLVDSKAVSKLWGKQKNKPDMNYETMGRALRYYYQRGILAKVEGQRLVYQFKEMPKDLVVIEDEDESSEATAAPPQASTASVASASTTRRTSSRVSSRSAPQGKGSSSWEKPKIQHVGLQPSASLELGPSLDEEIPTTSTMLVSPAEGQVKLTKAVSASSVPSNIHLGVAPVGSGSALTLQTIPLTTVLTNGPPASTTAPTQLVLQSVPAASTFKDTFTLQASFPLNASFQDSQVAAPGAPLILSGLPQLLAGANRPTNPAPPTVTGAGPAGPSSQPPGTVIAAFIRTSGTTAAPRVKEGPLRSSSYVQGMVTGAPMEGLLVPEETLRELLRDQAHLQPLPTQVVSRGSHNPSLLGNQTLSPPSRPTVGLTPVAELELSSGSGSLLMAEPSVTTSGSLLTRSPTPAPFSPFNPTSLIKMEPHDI
# Sequence of ETV5 (P41161 whole entry): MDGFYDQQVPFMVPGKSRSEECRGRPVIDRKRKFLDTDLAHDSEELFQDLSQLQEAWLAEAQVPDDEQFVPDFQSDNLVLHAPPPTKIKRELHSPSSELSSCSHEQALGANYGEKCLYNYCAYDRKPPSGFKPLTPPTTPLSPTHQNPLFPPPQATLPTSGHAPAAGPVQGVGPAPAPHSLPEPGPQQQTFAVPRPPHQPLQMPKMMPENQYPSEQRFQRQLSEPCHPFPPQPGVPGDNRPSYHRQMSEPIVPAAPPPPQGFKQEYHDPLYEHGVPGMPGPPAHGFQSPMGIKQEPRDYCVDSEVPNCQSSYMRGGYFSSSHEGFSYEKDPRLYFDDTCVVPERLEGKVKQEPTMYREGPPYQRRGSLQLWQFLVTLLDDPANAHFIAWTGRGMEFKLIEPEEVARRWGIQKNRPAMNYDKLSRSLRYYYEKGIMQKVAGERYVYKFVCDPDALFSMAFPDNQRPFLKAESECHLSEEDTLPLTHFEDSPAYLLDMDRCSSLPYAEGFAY
sequence,measurement,setting,value
TAGTTT,binding signal,[1],"1.23 fold enrichment (6-mer frequency, TF over GST control)"
same,binding signal,[2],"1.19 fold enrichment (6-mer frequency, TF over GST control)"
same,binding signal,[3],"1.25 fold enrichment (6-mer frequency, TF over GST control)"
same,binding signal,[4],"1.14 fold enrichment (6-mer frequency, TF over GST control)"
same,binding signal,[5],"1.22 fold enrichment (6-mer frequency, TF over GST control)"
same,binding signal,[6],"1.21 fold enrichment (6-mer frequency, TF over GST control)"
same,binding signal,[7],"1.12 fold enrichment (6-mer frequency, TF over GST control)"
same,binding signal,[8],"1.13 fold enrichment (6-mer frequency, TF over GST control)"
same,binding signal,[9],"1.23 fold enrichment (6-mer frequency, TF over GST control)"
same,binding signal,[10],"1.09 fold enrichment (6-mer frequency, TF over GST control)"
same,binding signal,[11],"1.18 fold enrichment (6-mer frequency, TF over GST control)"
same,binding signal,[12],"1.27 fold enrichment (6-mer frequency, TF over GST control)"
same,binding signal,[13],"1.21 fold enrichment (6-mer frequency, TF over GST control)"
same,binding signal,[14],"1.21 fold enrichment (6-mer frequency, TF over GST control)"
same,binding signal,[15],"1.4 fold enrichment (6-mer frequency, TF over GST control)"
same,binding signal,[16],"1.17 fold enrichment (6-mer frequency, TF over GST control)"
same,binding signal,[17],"1.34 fold enrichment (6-mer frequency, TF over GST control)"
same,binding signal,[18],"1.3 fold enrichment (6-mer frequency, TF over GST control)"
same,binding signal,[19],"1.24 fold enrichment (6-mer frequency, TF over GST control)"
